This note sets out measurements from PubChem BioAssay AID828 (The Scripps Research Institute Molecular Screening Center, 2007).

About 550 (0.39%) of roughly 140,000 compounds were called active. Shown is part of a subset that was picked to be rich in actives. Values without a mark were called inactive. No stated cut-off is given here; in the data, active means inhibition above about 27%; inactive means the rest.

For the experiment, the target named is Galanin receptor type 2 (Homo sapiens) (UniProt O43603). The experiment can be described thus: GALR2 antagonists in receptor-expressing cells, primary screen (AID 828).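 Further: cells stimulated with galanin 1-16 at roughly its EC80; 0% = agonist challenge control and 100% = basal control without agonist.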 The settings on record: antagonist mode, at 4 µM, active compounds read high.
Sequence of Galanin receptor type 2 (Homo sapiens) (O43603 whole entry, looked up): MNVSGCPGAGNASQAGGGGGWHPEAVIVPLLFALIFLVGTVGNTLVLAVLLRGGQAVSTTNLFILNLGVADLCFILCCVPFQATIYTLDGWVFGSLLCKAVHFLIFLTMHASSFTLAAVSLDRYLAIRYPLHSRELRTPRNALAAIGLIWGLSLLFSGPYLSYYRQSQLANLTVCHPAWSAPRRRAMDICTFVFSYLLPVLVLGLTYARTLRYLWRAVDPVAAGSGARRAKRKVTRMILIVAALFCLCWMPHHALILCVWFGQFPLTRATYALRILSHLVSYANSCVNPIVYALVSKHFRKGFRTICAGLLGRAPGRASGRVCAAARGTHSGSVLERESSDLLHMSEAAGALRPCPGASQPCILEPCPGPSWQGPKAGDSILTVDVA
Regarding `Cc1ccc(CC2S/C(=C(/C#N)C(=O)N3CCOCC3)N(c3ccccc3)C2=O)cc1` (centres undefined), the inhibition was -9.98%. With `FC(F)(F)c1cnc(Oc2ccccc2-c2nnc(-c3ccc(Cl)cc3)o2)c(Cl)c1`, the inhibition is 99.8% (active). For `O=C(/C=C\c1cn(-c2ccccc2)nc1-c1cccs1)N1CCOCC1`, the inhibition is 13.8%. For `COc1ccc(C(=O)Nc2sc(C)c(C)c2CN2CCOCC2)cc1` the value was 3.47%; for `CCC(CC)c1nnc(NC(=O)/C=C/c2ccco2)s1`, 8.13%. On to `COC(=O)[C@H]1Cc2cnoc2C[C@]1(C)C(=O)O`, for which the inhibition was 13.5%. In the case of `CC(=O)Nc1ccc(S(=O)(=O)Nc2nc(-c3ccc(C(C)(C)C)cc3)cs2)cc1`, the inhibition was -2.4%. As for `O=C(Nc1ccccc1)c1nnsc1S(=O)(=O)c1ccc(Cl)cc1`, the figure is 42.4% (active). With `C/C(=N\Nc1ccc([N+](=O)[O-])cc1)c1ccc(-n2nncc2C(C)(C)C)cc1`, the inhibition was -1.64%. For `Nc1nc(SCC(=O)NCCN2CCOCC2)nc2sc3c(c12)CCC3`, the inhibition was 15.2%. For the molecule `CC(=O)N/C(=C/c1ccc(OC(F)F)cc1)C(=O)O`, the inhibition was -1.23%. As for `CC(C)/C=N/NC(=O)c1cc(Br)ccc1O`, the figure is 10.3%; as for `Cc1cc(N2CCN(Cc3ccc4c(c3)OCO4)CC2)n2ncnc2n1`, -5.12%. For the molecule `Cc1ccc(-c2nc3ccccc3[nH]2)cc1N`, the inhibition was 4.32%. Take `O=C(NNC(=S)Nc1ccc(Br)cc1Cl)c1ccco1`: the inhibition was 1.63%. Turning to `Cc1nc2ccccc2nc(C)c1=NOCc1ccc(Cl)cc1Cl`, the inhibition is 10.4%. As for `CCN1CN(Cc2ccccc2)CNC1=S`, the figure is 3.98%.

For `Cc1ccc(-n2c(C)cc(C(=O)CSc3nnc4ccccn34)c2C)cc1`, the inhibition is 3.5%. For the molecule `O=c1c2c(ncn1Cc1ccccc1)nc1n2CCC1`, the inhibition is 11.2%.

Turning to `O=C(COc1cccc(F)c1)Oc1ccc(C(=O)c2ccccc2)cc1`, the inhibition is 5.19%.

Take `CCN(C(=O)COC(=O)c1cc(NS(=O)(=O)c2ccc(Cl)c([N+](=O)[O-])c2)ccc1O)C1CCCCC1`: the inhibition is -12.1%. Turning to `Cc1cc(Oc2ccc(Cl)cc2)nc(SCC(=O)c2ccccc2)n1`, the inhibition was -1.42%.

`CC(Cc1cccs1)NC(=O)c1cccc(Cl)c1` (centres undefined): the inhibition was 3.36%. As to `Cc1ccc(NC(=S)NC(=O)/C=C/c2ccc(Cl)cc2)cc1`, the inhibition is -8.1%. `COc1ccc([N+](=O)[O-])cc1NC(=O)c1ccc(N(Cc2ccccc2C)S(C)(=O)=O)cc1`: the inhibition is 10.8%. `N#Cc1cccc(NC(=O)COC(=O)c2ccccc2C(=O)c2ccc(Cl)c([N+](=O)[O-])c2)c1`: the inhibition was 68.1% (active). As for `COC(=O)Cc1ccc(N(Cc2ccccc2F)S(=O)(=O)c2ccc(Br)cc2)cc1`, the inhibition is -3.96%. With `O=C(COC(=O)C1CC2C=CC1C2)Nc1ccccc1` (centres undefined), the inhibition was -0.08%.

As to `CCCc1nc2c([nH]1)C(c1cccnc1)C(C#N)=C(N)O2` (centres undefined), the inhibition was 1.63%. For `Cc1ccc(NC(=O)CSCC(=O)NC2CCCCC2)cc1`, the inhibition is 4.82%. As to `Cc1cc(C(=O)COc2ccccc2[N+](=O)[O-])c(C)n1-c1cccc(S(=O)(=O)N2CCOCC2)c1`, the inhibition was -3.23%. For `Cc1cccc(N2CCN(C(=O)c3ccccc3NC(=O)C3CCCCC3C(=O)O)CC2)c1` (centres undefined), the inhibition was 0.78%. As to `Cc1ccc(C(=O)NC(=S)Nc2ccc3[nH]c(=O)[nH]c3c2)cc1C`, the inhibition is -6.84%. As for `CN(c1nc2ccccc2n2c(-c3ccco3)nnc12)S(=O)(=O)c1ccccc1`, the inhibition is 3%. Take `C/C(CC1CC(C)(C)OC1=O)=N/Nc1nc(-c2ccccc2)cs1` (centres undefined): the inhibition was 7.6%. Turning to `Cc1cc(Br)ccc1SCC(=O)OCC(=O)NCc1ccc2c(c1)OCO2`, the inhibition was 1.98%. `Cc1ccc(/C=N\n2c(-c3ccccc3)n[nH]c2=S)s1`: the inhibition was 5.78%. For the molecule `CCOC(=O)Cc1csc(NC(=O)CSc2ccc(Br)cc2)n1`, the inhibition was 6.81%.

For `Cc1ccc(NN=C2C(=O)OC(C)(C)OC2=O)c(C)c1`, the inhibition is 4.74%. For `Cc1nnnn1/C(=C\c1ccccc1)C(=O)OCC(=O)N1CC2(C)CC1CC(C)(C)C2` (centres undefined), the inhibition was 27.3% (active). As to `O=C(NNC1CC(=O)N(c2cccc(Cl)c2)C1=O)c1cccnc1` (centres undefined), the inhibition is -6.86%. As to `c1ccc(-c2cc3c(NCC4COc5ccccc5O4)ncnc3s2)cc1` (centres undefined), the inhibition is -0.87%.

With `Cc1ccc(-c2nc(-c3cccnc3)sc2CC(=O)Nc2ccc(C)c(Cl)c2)cc1`, the inhibition was 8.6%. Regarding `Cc1c(C(=O)Nc2cccc(-c3nnc4n3CCCCC4)c2)oc2ccccc12`, the inhibition is -1.52%. As for `COc1ccccc1OCCC(=O)OCC(=O)NCc1ccccc1`, the figure is -7.36%; as for `CCOC(=O)/C(N=Nc1cc(C(=O)O)cc(C(=O)O)c1)=C(\O)CCl`, -4.09%; as for `COc1cc(C(=O)NNC(=O)c2ccc(S(=O)(=O)N3CCCCC3)cc2)cc(OC)c1OC`, 9.59%. On to `CCOC(=O)C1(S(=O)(=O)c2ccccc2)CCN(Cc2ccccc2)CC1`, for which the inhibition was -2.88%. For `O=C(NCCc1ccccc1)C1CCN(S(=O)(=O)c2ccc(Br)s2)CC1`, the inhibition was -2.64%. In the case of `Cc1ccc(OCC(=O)OC(C)CN(C)Cc2ccccc2)cc1` (centres undefined), the inhibition is -4.66%. On to `CCn1c(=O)cc(SCC(=O)NCCC2=CCCCC2)c2ccccc21`, for which the inhibition is -16%.

Turning to `COc1ccc(Cl)cc1NC(=O)[C@@H]1CCCN1C(=O)c1cccs1`, the inhibition was -3.13%. For `CCOc1ccc(S(=O)(=O)N(CC(=O)NCC(F)(F)F)Cc2ccco2)cc1` the value was -7%; for `COc1cc2c(cc1O)[C@H](Cc1ccc(Oc3cc(C[C@@H]4NCCc5cc(OC)c(O)cc54)ccc3O)cc1)NCC2`, 1.51%; for `Clc1ccc(-c2nnc(SCc3nc4ccccc4s3)o2)cc1`, 12%. Consider `CN(C)CCNC(CC(=O)Nc1ccc(Cl)c(Cl)c1)C(=O)O` (centres undefined), for which the inhibition was -5.57%. On to `O=C(CNC(=O)c1ccc(-c2ccccc2)cc1)OCc1ccc(Cl)cc1`, for which the inhibition was 9.65%.

With `CC(C)OCCCNc1ncnc2c1[nH]c1ccc(F)cc12`, the inhibition was 35.1% (active). In the case of `Cc1ccc(S(=O)(=O)c2ccc(Oc3ccccc3)cc2)cc1`, the inhibition is -10.2%.
